Values without a mark were called inactive. Activity calls are given as the source filed them. Calls follow the shape of the full dose curve.
These compounds were tested against Estrogen receptor (Homo sapiens) (UniProt P03372) (assay: qHTS assay to identify small molecule agonists of the estrogen receptor alpha (ER-alpha) signaling pathway in the presence of an antagonist (AID 1259383; also: top concentration of the series differs between compounds; nearly all actives have a fitted effect of over 15% in size)). Conditions: VM7Luc4E2 cells, ERE-luciferase, +ICI-182,780, 22 h; series mostly up to 92.4 µM.
Estrogen receptor (Homo sapiens), sequence (P03372 whole entry, looked up): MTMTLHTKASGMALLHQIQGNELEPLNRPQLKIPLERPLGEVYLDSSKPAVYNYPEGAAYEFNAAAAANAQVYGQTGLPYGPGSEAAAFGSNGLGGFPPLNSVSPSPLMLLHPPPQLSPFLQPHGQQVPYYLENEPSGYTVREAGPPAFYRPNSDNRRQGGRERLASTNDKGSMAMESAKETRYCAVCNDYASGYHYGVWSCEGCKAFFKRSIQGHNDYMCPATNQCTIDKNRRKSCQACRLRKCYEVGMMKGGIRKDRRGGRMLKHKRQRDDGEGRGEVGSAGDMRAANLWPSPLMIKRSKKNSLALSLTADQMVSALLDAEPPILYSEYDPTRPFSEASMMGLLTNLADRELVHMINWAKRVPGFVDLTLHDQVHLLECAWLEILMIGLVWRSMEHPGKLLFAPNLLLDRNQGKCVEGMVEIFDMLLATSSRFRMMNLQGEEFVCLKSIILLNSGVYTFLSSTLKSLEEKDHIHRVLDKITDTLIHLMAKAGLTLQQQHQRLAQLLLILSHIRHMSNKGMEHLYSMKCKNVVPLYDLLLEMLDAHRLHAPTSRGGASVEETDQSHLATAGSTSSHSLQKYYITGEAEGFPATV
Description: National Center for Advancing Translational Sciences [NCATS] NIH Chemical Genomics Center [NCGC] U.S. Environmental Protection Agency [EPA] National Institutes of Environmental Health Sciences [NIEHS] National Toxicology Program [NTP] Assay overview: Estrogen receptor (ER), a member of nuclear hormone receptor plays an important role in development, metabolic homeostasis and reproduction. Two subtypes of ER, ER-alpha and ER-beta, have similar expression patterns with some uniqueness in both types. Endocrine disrupting chemicals (EDCs) and their interactions with steroid hormone receptors like ER causes disruption of normal endocrine function. Therefore, it is important to understand the effect of environmental chemicals in ER signaling pathway. For identifying ER agonists, VM7Luc4E2 cell line has been used in the current assay. VM7Luc4E2 cell line (provided by Denison MS, University of California) endogenously expresses full-length ER-alpha and is stably transfected with a plasmid containing four estrogen responsive elements (ERE) upstream of a luciferase reporter gene. This current screening for measuring luciferase reporter gene activity using VM7Luc4E2 cells against Tox21 10K library collection is a confirmation study on agonist mode screening in presence of ER-antagonist (ICI-182,780) at 10.0nM final concentration.
Assay Protocol Summary: VM7Luc4E2 cells were cultured in phenol red free assay medium containing 10% charcoal stripped FBS for 5 days prior to the assay. The cells were dispensed at 4,000 cells in 4uL of assay medium per well into white wall/solid-bottom 1536-well plates (Corning Life Sciences, Corning, NY) using a Multidrop Combi (Thermo Fisher Scientific Inc., Waltham, MA) dispenser. After the assay plates were incubated at 37C and 5% CO2 for 24hr, 1uL of 10.0nM (final concentration) ICI-182,780 or assay buffer was added using two separate tips of Flying Reagent Dispenser (FRD, Aurora Discovery, San Diego, CA). Then 23nL of compounds dissolved in DMSO at 15 concentrations and positive controls or DMSO only was transferred to the assay plates by a Pintool station (Wako, San Diego, CA). The assay plates were incubated at 37C and 5% CO2 for 22hr. For luciferase read, 4uL/well ONE-Glo reagent (Promega Corporation, Madison, WI) was added to each well using FRD and after 30min incubation at room temperature, luminescence signal was measured on ViewLux plate reader (PerkinElmer, Shelton, CT).
With `O=C(O)C(=O)Cc1ccccc1` the outcome was “inactive”.
With `CCCC/C=C/C=C\C=O` the outcome was “inactive”.
`Cc1ccsc1/C=C/C1=NCCCN1C` was tested, and the outcome was “inactive”.
With `O=C1CC(c2ccc(Cl)cc2)CC(=O)N1` the outcome was “inactive”.
`CCOc1cc([N+](=O)[O-])c(OCC)cc1N1CCOCC1` was tested, and the outcome was “inactive”.
For `Cc1cccc(C)c1NC(=O)c1ccccc1C(=O)O`, the outcome was “inactive”.
With `Cc1cc2cc3c(C)cc(=O)oc3c(C)c2o1` the outcome was “inactive”.
For `O=C(OCc1ccccc1)C(=O)OCc1ccccc1`, the outcome was “inactive”.
For `Cc1ccc2ccc(Cl)cc2n1`, the outcome was “inactive”.
`CC(=O)NCc1c(I)c(NC(C)=O)c(I)c(C(=O)O)c1I` was tested, and the outcome was “inactive”.
With `CC(C)OC(=O)CCCCC(=O)OC(C)C` the outcome was “inactive”.
With `O=C(CCNNC(=O)c1ccncc1)NCc1ccccc1` the outcome was “inactive”.
For `CC(=O)CCCCn1c(=O)c2c(ncn2C)n(C)c1=O`, the outcome was “inactive”.
For `CCCCCCCC/C=C\CCCCCCCC(=O)OCCCC`, the activation was 0.165% [at 19 µM].
For `CC(C)C(=O)OCCc1ccccc1`, the outcome was “inactive”.
`COc1cc2c(cc1OC)C(=O)CC2` was tested, and the outcome was “inactive”.
`ClCCCl` was tested, and the outcome was “inactive”.
With `Cc1cccc2nccnc12` the outcome was “inactive”.
For `Cc1ccccc1C(=O)Nc1ccc(C(=O)N2CCCC(N(C)C)c3ccccc32)cc1` (stereo not given), the outcome was “inactive”.
`Cc1ccc2c(c1)OCC(=O)CO2` was tested, and the outcome was “inactive”.
In the case of `C=C(C)C(=O)OCCOP(=O)(O)OCCOC(=O)C(=C)C`, the outcome is reported as “inactive”.
`CCOC(=O)/C=C/c1ccccc1` was tested, and the outcome was “inactive”.
`O=C(O)c1ccc(Cl)cc1Cl` was tested, and the outcome was “inactive”.
For `CC(N)C(=O)OC(C)(C)Cc1ccc(Cl)cc1` (stereo not given), the outcome was “inactive”.
In the case of `N[C@@H](CCC(=O)Nc1ccc([N+](=O)[O-])cc1)C(=O)O`, the outcome is reported as “inactive”.
In the case of `Cc1ccc(C=O)cc1C`, the outcome is reported as “inactive”.
With `COc1ccc(-c2cc(=O)c3c(O)cc(O[C@@H]4O[C@H](CO[C@@H]5O[C@@H](C)[C@H](O)[C@@H](O)[C@H]5O)[C@@H](O)[C@H](O)[C@H]4O)cc3o2)cc1O` the outcome was “inactive”.
With `CCCCN` the outcome was “inactive”.
In the case of `COCCOCCOCCOCCO`, the outcome is reported as “inactive”.
`C[C@H](CCC(=O)O)[C@H]1CC[C@H]2[C@@H]3C(=O)C[C@@H]4CC(=O)CC[C@]4(C)[C@H]3CC(=O)[C@]12C` was tested, and the outcome was “inactive”.
With `CCCCCCOc1ccccc1C(N)=O` the outcome was “inactive”.
With `CCCCOC(=O)c1ccccc1` the outcome was “inactive”.
For `O=C1c2ccccc2C(=O)c2cc(S(=O)(=O)O)ccc21`, the outcome was “inactive”.
`Oc1cn2c(n1)Nc1ccc(Cl)c(Cl)c1C2` showed an activation of -1.28% [at 19 µM].
For `CC(=O)Nc1ccc(S(=O)(=O)Nc2ccc([N+](=O)[O-])cc2)cc1`, the outcome was “inactive”.
`COc1cc(NS(=O)(=O)c2ccc(N)cc2)nc(OC)n1` was tested, and the outcome was “inactive”.
`CC(=O)Nc1cccc(C)c1` was tested, and the outcome was “inactive”.
In the case of `O=C(O)Cc1cn(-c2ccccc2)nc1-c1ccc(Cl)cc1`, the outcome is reported as “inactive”.
With `O=S(=O)(O)c1cc(O)c2ccc(Nc3ccccc3)cc2c1` the outcome was “inactive”.
`COc1ccc(S(=O)(=O)N2c3ccc(Cl)cc3[C@@](O)(c3ccccc3Cl)[C@H]2C(=O)N2CCC[C@@H]2C(N)=O)cc1OC` was tested, and the outcome was “inactive”.

Source: PubChem BioAssay (Tox21)
% is scaled to controls: 0 for no effect and ±100 for the full control effect.
